Test [1] in a line: qHTS assay for small molecule agonists of the p53 signaling pathway (AID 651631; calls by dose curve; further: nearly all actives have a fitted effect of over 15% in size; further: potency means the concentration at half of the fitted maximal effect). The method in brief:
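HCT-116 cells carrying a stable p53 response element–beta-lactamase reporter were plated, rested 5 h at 37 °C, then exposed to compound in DMSO for 16 h at 37 °C; reporter activity was read as FRET substrate fluorescence after 2 h at room temperature.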
Background: Quantitative high-throughput screening tests each substance at several concentrations.

The nature of test [2]: qHTS assay for small molecules that induce genotoxicity in human embryonic kidney cells expressing luciferase-tagged ATAD5 (AID 651632). Further: nearly all actives have a fitted effect of over 15% in size. Further: potency means the concentration at half of the fitted maximal effect. The method in brief:
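Luminescence read-out: after 16 hr compound exposure at 37C, ATAD5-luciferase HEK293T cells received Amplite, 30 min RT, then CCD imaging. A rise in signal marks genotoxic stress.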

Test [3] is described as follows: qHTS assay for small molecule agonists of the p53 signaling pathway - cell viability (AID 651633; calls by dose curve; further: nearly all actives have a fitted effect of over 30% in size; further: potency means the concentration at half of the fitted maximal effect). A digest of the protocol:
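p53RE-bla cells, seeded at 4,000 per well and rested 5 h at 37 C/5% CO2, received compounds in DMSO for 16 h at 37 C. CellTiter-Glo was then added, and luminescence was read after 30 min at room temperature to gauge cytotoxicity.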

A short description of test [4]: qHTS assay for small molecules that induce genotoxicity in human embryonic kidney cells expressing luciferase-tagged ATAD5 - cell viability (AID 651634; calls by dose curve; further: nearly all actives have a fitted effect of over 25% in size). A digest of the protocol:
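HEK293T ATAD5-luc cells, 2,000/well; compound 15.5 hr, 37C/5% CO2; CellTiter-Fluor 30 min, 37C; fluorescence read.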

A short description of test [5]: qHTS assay for small molecule disruptors of the mitochondrial membrane potential - cell viability (AID 720634; calls by dose curve; further: nearly all actives have a fitted effect of over 20% in size; further: potency means the concentration at half of the fitted maximal effect). A digest of the protocol:
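Luminescence from CellTiter-Glo (ATP content) gave viability in HepG2 cells, read in the same wells as the MMP dye assay after 1 hr compound exposure at 37 C.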

Test [6] in a line: qHTS assay for small molecule disruptors of the mitochondrial membrane potential (AID 720635). Further: potency means the concentration at half of the fitted maximal effect. A digest of the protocol: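 HepG2 cells (2,000/well) attached overnight at 37C, then took compound for 1 hr at 37C, 5% CO2. Mito-MPS dye was added for 30 min; fluorescence was read at 490/535 nm (monomers) and 540/590 nm (aggregates).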
The nature of test [7]: qHTS assay to test for compound auto fluorescence at 590 nm (red) in HepG2 cells (AID 720674). The method in brief:
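Intrinsic compound fluorescence in the red window (Ex/Em 540/590 nm) is measured in attached HepG2 cells exposed for 1 hr, DMSO vehicle as baseline, benchmarked to Rose Bengal sodium.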

Test [8] in a line: qHTS assay to test for compound auto fluorescence at 535 nm (green) in HepG2 cells (AID 720675).
Test [9] can be described thus: qHTS assay to test for compound auto fluorescence at 460 nm (blue) in HEK293 cells (AID 720678). The method in brief: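 Measured: blue fluorescence (Ex 405/Em 460 nm) of compound-treated HEK293 cells, incubated overnight at 37C with 5% CO2 and scaled to triamterene equivalents.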
The nature of test [10]: qHTS assay to test for compound auto fluorescence at 590 nm (red) in HEK293 cells (AID 720679). A digest of the protocol: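 Using HEK293 cells at 2,000 per well, the screen added 23 nL of each compound after cell attachment and incubated overnight (37C, 5% CO2). The plate reader then captured red-label fluorescence, Ex/Em 540/590nm.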
Test [11] can be described thus: qHTS assay to test for compound auto fluorescence at 535 nm (green) in HEK293 cells (AID 720680).
The nature of test [12]: qHTS assay to test for compound auto fluorescence at 460 nm (blue) in HEK293 cell free culture (AID 720681). The method in brief:
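Test compounds were pinned into cell-free culture medium (DMEM with 10% FBS) and fluorescence was read directly at Ex/Em 405/460 nm. Signals were expressed as fluorescence equivalents of triamterene, with DMSO vehicle as control.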

A short description of test [13]: qHTS assay to test for compound auto fluorescence at 535 nm (green) in HEK293 cell free culture (AID 720682). A digest of the protocol:
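Read-out: 485/535 nm fluorescence intensity, calibrated against fluorescein. Medium only (DMEM + 10% FBS, no cells); test compound or DMSO vehicle added by pintool before plate reading.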

A short description of test [14]: qHTS assay to test for compound auto fluorescence at 590 nm (red) in HEK293 cell free culture (AID 720683). A digest of the protocol:
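Tox21 10K library compounds were pinned into cell-free DMEM with 10% FBS and fluorescence was read at excitation 540 nm. Activity is expressed as Rose Bengal sodium equivalency.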

Test [15] can be described thus: qHTS assay to test for compound auto fluorescence at 590 nm (red) in HepG2 cell free culture (AID 720684). A digest of the protocol: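 Readout: intrinsic compound fluorescence at 590 nm emission after 540 nm excitation, scaled to Rose Bengal sodium. Matrix was cell-free MEM with 10% FBS; DMSO vehicle wells served as control.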
A short description of test [16]: qHTS assay to test for compound auto fluorescence at 460 nm (blue) in HepG2 cell free culture (AID 720685). A digest of the protocol: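 Cell-free plates of MEM plus 10% FBS received 23 nL compound or DMSO vehicle; blue-channel (405/460 nm) intensity scored against triamterene as reference fluorophore.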
Test [17] is described as follows: qHTS assay to test for compound auto fluorescence at 535 nm (green) in HepG2 cell free culture (AID 720686).
Test [18] can be described thus: qHTS assay to test for compound auto fluorescence at 460 nm (blue) in HepG2 cells (AID 720687). A digest of the protocol: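 Cells (2,000/well in MEM with 10% FBS) attached overnight at 37 C, then were exposed to compound or DMSO for 1 hr at 37 C, 5% CO2. Fluorescence read at Ex/Em 405/460 nm, expressed as triamterene-equivalent signal.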

Records with an inconclusive call do not appear. The source made the active and inactive calls. Unless noted, the call rests on the fitted dose curve; in most records, active means well fitted curve in the direction sought with a large enough effect in the repeat runs; inconclusive means weak or mixed curves; inactive means no such curve, though single readings can be large; an effect the other way counts as inactive or inconclusive.

Turning to `Cc1cc(CC(C)CC(C)(C)C)n(O)c(=O)c1` (stereo unspecified) (tested in a mixture with another compound), the Potency in [1] is 9.44 µM (active); in test [2] it was 13.3 µM (active); in [3] it was 29.8 µM (active); in test [6], 3.35 µM (active). In addition, the Potency entry in test [4], in test [5], in test [8], in test [9], in test [12] and in [16] was “inactive” in each case. Also, the Potency entry in test [17] and in test [18] was “inactive” throughout. The compound was classed as inactive in test [7], in [10], in test [11], in [13], in [14] and in [15].

As for `Cc1cnc(C(=O)O)c[n+]1[O-]`, the Potency entry in [1], in test [2], in [3], in [4], in [5] and in [6] was “inactive” throughout. For the same compound, the Potency result in test [8], in test [9], in test [12], in test [16], in [17] and in test [18] was “inactive” each time. Also, the call in test [7], in [10], in test [11], in test [13], in [14] and in test [15] was inactive.

Regarding `CC(C)(COP(=O)(O)OP(=O)(O)OC[C@H]1O[C@@H](n2cnc3c(N)ncnc32)[C@H](O)[C@@H]1OP(=O)(O)O)C(O)C(=O)NCCC(=O)NCCS` (stereo partly specified), the Potency entry in test [1], in test [2], in test [3], in [4], in test [5] and in test [6] was “inactive” throughout. Moreover, the Potency entry in test [8], in [9], in test [12], in test [16], in [17] and in [18] was “inactive” each time. The result in [7], in test [10], in [11], in [13], in test [14] and in test [15] was inactive.

Turning to `C=CC1=C(C(=O)O)N2C(=O)[C@@H](NC(=O)/C(=N\O)c3csc(N)n3)[C@H]2SC1` (stereo in doubt), the Potency result in test [1], in test [2], in [3], in test [4], in test [5] and in test [6] was “inactive” each time. For the same compound, the Potency result in [8], in test [9], in test [12], in test [16], in test [17] and in [18] was “inactive” in each case. The outcome in test [7], in test [10], in test [11], in test [13], in [14] and in [15] was inactive.

With `CCCCCCCCOC(=O)c1cc(O)c(O)c(O)c1`, the Potency in test [1] is 61.1 µM (active); in test [3], 54.5 µM (active); in test [5], 13.7 µM (active); in [6], 6.11 µM (active). In addition, the Potency entry in test [2], in [4], in [8], in test [9], in test [12] and in test [16] was “inactive” in each case. Besides, the Potency result in test [17] and in test [18] was “inactive” throughout. In addition, the compound was classed as inactive in [7], in test [10], in [11], in test [13], in test [14] and in test [15].

Consider `O=C(Cn1cnnn1)N[C@@H]1C(=O)N2C(C(=O)O)=C(CSc3nncs3)CS[C@H]12`, for which the Potency entry in test [1], in [2], in test [3], in test [4], in test [5] and in test [6] was “inactive” in each case. In addition, the Potency entry in [8], in [9], in test [12], in test [16], in [17] and in test [18] was “inactive” in each case. The compound was called inactive in test [7], in test [10], in test [11], in [13], in [14] and in test [15].

With `CC(C)OC(=O)Nc1ccc2nc(-c3cscn3)[nH]c2c1`, the Potency in test [1] is 2.37 µM (active); in [2], 10.6 µM (active); in [6] it was 9.87 µM (active). The Potency result in test [3], in [4], in test [5], in test [8], in test [9] and in [12] was “inactive” each time. Further, the Potency result in [16], in test [17] and in test [18] was “inactive” each time. Besides, the result in test [7], in test [10], in test [11], in [13], in test [14] and in test [15] was inactive.
